{"source": "PubChem BioAssay AID1117361", "about": "(Southern Research Institute, 2015)", "note": "In all, about 3,600 compounds went through this assay and about 900 (25%) were called active. The list is a sample of the results. Potency and affinity values are given separately. A number with no mark means an inactive call. How the calls were made is not given here."}
{"biological_target": "Protein Tat (Human immunodeficiency virus type 1 group M subtype B (isolate HXB2)) (UniProt P04608)", "experiment": "inhibitors of Tat binding to TAR RNA, dose response, counter-screen for Vif-APOBEC3G degradation inhibitor project, biochemical, fluorescence polarization, FAM-labeled TAR RNA (AID 1117361)", "details": "outcome: at 100 µM (top of the series) unless noted; series mostly up to 100 µM; inhibition: at the top concentration", "units": {"inhibition": "%"}}
{"smiles": "O=C(Nc1nccs1)C1CCCN(S(=O)(=O)c2cccc3cccnc23)C1", "note": "(stereo unspecified)", "outcome": "inactive"}
{"smiles": "Cn1c(C(=O)N[C@@H](C(=O)O)c2ccccc2)cc2cc(Cl)ccc21", "inhibition": 29.1}
{"smiles": "COc1ccc2nc(SCC(=O)NN)cc(C)c2c1", "inhibition": 4.05}
{"smiles": "Cc1ccc(SCCC(=O)NCc2ccco2)cc1", "outcome": "inactive"}
{"smiles": "CC(C)(C)c1nnc(NC(=O)c2ccc(Cl)nc2)s1", "outcome": "inactive"}
{"smiles": "N#Cc1ccccc1CN1C(=O)S/C(=C/c2cccn2-c2ccc(C(=O)O)cc2)C1=O", "inhibition": 22.4}
{"smiles": "Cc1ccc(C(=O)O)cc1-c1ccc(/C=C2/NC(=O)N(c3ccccc3)C2=O)o1", "inhibition": 10.3}
{"smiles": "CCNc1nc(OCCNS(=O)(=O)c2cc(C)ccc2C)nc(N(C)C)n1", "inhibition": 2.03}
{"smiles": "COc1ccccc1NC(=O)C(C)NS(=O)(=O)c1ccc(F)cc1", "note": "(stereo unspecified)", "inhibition": 7.5}
{"smiles": "CCc1ccc(OCCNC(=O)c2cccs2)cc1", "inhibition": 1.35}
{"smiles": "COc1ccccc1NC(=O)CN(c1ccccc1OC)S(=O)(=O)c1ccccc1", "inhibition": 3.3}
{"smiles": "Cc1c(C(=O)NCc2cccnc2)oc2ccccc12", "inhibition": 1.35}
{"smiles": "CCc1cccc(NC(=O)CCCCCC2NC(=O)NC2C)c1", "note": "(stereo unspecified)", "outcome": "inactive"}
{"smiles": "COC(=O)C1=C(C)NC(=O)C1(NS(=O)(=O)c1ccc(C)cc1)C(F)(F)F", "note": "(stereo unspecified)", "inhibition": 2.05}
{"smiles": "Cc1ccc(C)c(NC(=S)NCc2ccccc2)c1", "inhibition": 9.07}
{"smiles": "CN1c2ccsc2/C(=N/NC(=O)c2c(F)cccc2F)CS1(=O)=O", "inhibition": 10.2}
{"smiles": "O=C(O)C1=C(C(=O)Nc2ccc(F)c(Cl)c2)CCCC1", "inhibition": 10.1}
{"smiles": "COC(=O)CSc1nnc(CNC(=O)c2cccs2)n1-c1cc(OC)ccc1OC", "outcome": "inactive"}
{"smiles": "Cc1ccc(NC(=O)CSc2nnc(C3CCCCC3)n2N)cc1F", "inhibition": 0.68}
{"smiles": "CCOC(=O)C1CCCN(c2ncnc3c2cnn3-c2ccc(Cl)cc2)C1", "note": "(stereo unspecified)", "inhibition": 29.7}
{"smiles": "COc1cccc(NC(=O)C2CCCN2C(=O)OCc2ccccc2)c1", "note": "(stereo unspecified)", "inhibition": 4.05}
{"smiles": "O=C(O)c1cccc(S(=O)(=O)Nc2ccccc2Cl)c1", "outcome": "inactive"}
{"smiles": "CCOc1cccc(NC(=O)C2CCCN(S(=O)(=O)c3ccc(OC)cc3)C2)c1", "note": "(stereo unspecified)", "outcome": "inactive"}
{"smiles": "O=c1nc(N2CCOCC2)nc2n1CCO2", "inhibition": 0.68}
{"smiles": "Cc1cc(=O)n2nc(N3CCCC(C(=O)NC4CCC(C)CC4)C3)sc2n1", "note": "(stereo unspecified)", "outcome": "inactive"}
{"smiles": "CN(C)c1nc(OCCNC(=O)COc2ccc(Cl)cc2Cl)nc(N2CCOCC2)n1", "outcome": "inactive"}
{"smiles": "CCCCC(=O)Nc1ccc(C(=O)NN2C(=O)c3ccccc3C2=O)cc1", "inhibition": 2.73}
{"smiles": "Cc1ccc(NC(=O)CSc2nc(CSc3ccc(C)cc3)cc(=O)[nH]2)cc1", "outcome": "inactive"}
{"smiles": "O=C1c2cnc3nc(SCc4ccccc4)nn3c2CC2c3ccccc3CCN12", "note": "(stereo unspecified)", "inhibition": 1.36}
{"smiles": "CC(=O)Nc1ccc(S(=O)(=O)Nc2ccc(NC(=O)c3ccco3)cc2)cc1", "outcome": "inactive"}
{"smiles": "COc1ccc(S(=O)(=O)NCCSCc2ccco2)cc1Cl", "inhibition": 23.9}
